# Source: PubChem BioAssay (Tox21)
# Where “and” joins values, the source holds several entries; their conditions need not be identical. Identical values can stand only once. Results filed as inconclusive are left out. A call without a number means that no potency is given here. More than one record can exist for a structure, and the calls need not agree. Calls of active or inactive are those of the source. Unless noted, calls come from the whole dose curve; as a rule, active = well fitted curve in the direction sought with a large enough effect in the repeat runs; inconclusive = weak or mixed curves; inactive = no such curve, though single readings can be large; an effect the other way counts as inactive or inconclusive.
# Key:
# [1] = target: Thyrotropin receptor (Homo sapiens) (UniProt P16473); assay: qHTS assay to identify small molecule agonists of the thyroid stimulating hormone receptor (TSHR) signaling pathway (AID 1224843; calls by dose curve; note: nearly all actives have a fitted effect of over 45% in size)
# Method in brief: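 Agonist-mode screen: TSHR HEK293 cells received test chemicals for half an hour at room temperature, then HTRF cAMP detection reagents for one hour prior to fluorescence measurement. Each chemical ran as a 15-concentration series, triplicated.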
# [2] = qHTS assay to identify small molecule agonists of the hypoxia (HIF-1) signaling pathway - cell viability counter screen (AID 1224844; calls by dose curve; note: nearly all actives have a fitted effect of over 50% in size; note: potency is the fitted concentration of half-maximal effect)
# Method in brief: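 In this counter screen, HRE-bla ME-180 cell viability after 17 hrs of compound exposure at 37C was read by CellTiter-Glo luminescence, multiplexed with the beta-lactamase reporter measurement.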
# [3] = qHTS assay to identify small molecule agonists of H2AX (AID 1224845; active = well fitted activation curve with a large enough effect in the signal ratio in the repeat runs, not every such curve was filed as active; the % refers to the signal ratio)
# Method in brief: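 Wild-type CHO-K1 cells, plated overnight, exposed 3hr at 37C to 15 concentrations (0.76% DMSO final). Lysed, then HTRF anti-pH2AX (S139) cryptate and anti-H2AX-d2 antibodies, 24 hr room temperature; 665/620 nm emission read.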
# [4] = qHTS assay to identify small molecule agonists of the hypoxia (HIF-1) signaling pathway (AID 1224846; active = well fitted activation curve with a large enough effect in the signal ratio in the repeat runs, not every such curve was filed as active; the % refers to the signal ratio)
# Method in brief: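 ME-180 HRE-bla reporter cells; compounds in DMSO, 17 h at 37C; read-out beta-lactamase via CCF4-AM FRET.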
# [5] = qHTS assay to identify small molecule agonists of H2AX - cell viability counter screen (AID 1224847; calls by dose curve; note: nearly all actives have a fitted effect of over 30% in size; note: potency is the fitted concentration of half-maximal effect)
# Method in brief: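 Quantitative HTS viability measurement: CHO-K1 wild-type cells in serum (10% FBS) medium, short 3 hr drug exposure at 37C with 0.76% DMSO, CellTiter-Glo luminescent detection.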
# [6] = qHTS RealTime-Glo MT Cell Viability Assay in HepG2 cells - 24 hour (AID 1224867); note: nearly all actives have a fitted effect of over 50% in size
# Method in brief: (§1)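 Tox21 10K library screened in qHTS format on HepG2 cells carrying RealTime-Glo reagents. Compounds were added after a 5 h preincubation, and the luminescent signal from continuous culture was measured repeatedly during 40 h treatment.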
# [7] = qHTS RealTime-Glo MT Cell Viability Assay in HEK293 cells - 32 hour (AID 1224868); note: top concentration of the series differs between compounds; nearly all actives have a fitted effect of over 50% in size
# Method in brief: (§2)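 Luminescence generated by NanoLuc from substrate produced by living HEK293 cells served as the viability signal. Each value reflects the reading at its stated time point during continuous 40 h compound exposure at 37 C.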
# [8] = A CellTox Green Cytotoxicity Assay to monitor cytotoxicity in HEK293 cells - 0 hour (AID 1224869); note: nearly all actives have a fitted effect of over 50% in size; note: potency is the fitted concentration of half-maximal effect
# Method in brief: (§3)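 Real-time, in one plate: 600 HEK293 cells/well with dead-cell DNA dye, pinned compound after 5 h, 37 C incubation over 40 h; viable cells give no appreciable fluorescence.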
# [9] = qHTS RealTime-Glo MT Cell Viability Assay in HepG2 cells - 40 hour (AID 1224870); note: nearly all actives have a fitted effect of over 50% in size
# Method in brief: (§4)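 HepG2 cells (600/well) mixed with RealTime-Glo MT reagent, settled 5 h at 37 C/5% CO2 before compound addition. Nonlytic NanoLuc luminescence from viable-cell prosubstrate reduction read repeatedly during 40 h treatment at 37 C.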
# [10] = A CellTox Green Cytotoxicity Assay to monitor cytotoxicity in HEK293 cells - 40 hour (AID 1224871); note: nearly all actives have a fitted effect of over 45% in size; note: potency is the fitted concentration of half-maximal effect
# Method in brief: as §3
# [11] = qHTS RealTime-Glo MT Cell Viability Assay in HEK293 cells - 16 hour (AID 1224872)
# Method in brief: as §2
# [12] = qHTS RealTime-Glo MT Cell Viability Assay in HepG2 cells - 8 hour (AID 1224873); note: nearly all actives have a fitted effect of over 55% in size
# Method in brief: as §4
# [13] = qHTS RealTime-Glo MT Cell Viability Assay in HEK293 cells - 40 hour (AID 1224874); conditions: RealTime-Glo luminescence; max response: stronger effect = lower value; note: nearly all actives have a fitted effect of over 50% in size
# Method in brief: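 Kinetic, non-lysing viability readout. Seed HEK293 (600/well) with reagent, incubate 5 h at 37 C/5% CO2, pin 23 nL compound in DMSO, incubate at 37 C, read luminescence at 0, 8, 16, 24, 32, 40 h.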
# [14] = A CellTox Green Cytotoxicity Assay to monitor cytotoxicity in HepG2 cells - 16 hour (AID 1224876); note: nearly all actives have a fitted effect of over 45% in size; note: potency is the fitted concentration of half-maximal effect
# Method in brief: (§5)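 Cytotoxicity was tracked as dead-cell DNA fluorescence in HepG2 cells treated with test compounds at 37 C; each time-point value comes from one kinetic series spanning 0, 8, 16, 24, 32 and 40 h.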
# [15] = qHTS RealTime-Glo MT Cell Viability Assay in HepG2 cells - 32 hour (AID 1224877); note: nearly all actives have a fitted effect of over 55% in size
# Method in brief: as §1
# [16] = A CellTox Green Cytotoxicity Assay to monitor cytotoxicity in HepG2 cells - 24 hour (AID 1224878); note: nearly all actives have a fitted effect of over 45% in size; note: potency is the fitted concentration of half-maximal effect
# Method in brief: as §5
# [17] = A CellTox Green Cytotoxicity Assay to monitor cytotoxicity in HepG2 cells - 40 hour (AID 1224879); note: nearly all actives have a fitted effect of over 40% in size; note: potency is the fitted concentration of half-maximal effect
# Method in brief: as §5
# [18] = A CellTox Green Cytotoxicity Assay to monitor cytotoxicity in HEK293 cells - 24 hour (AID 1224875); note: nearly all actives have a fitted effect of over 45% in size; note: potency is the fitted concentration of half-maximal effect
# Method in brief: as §3
# [19] = qHTS assay to identify small molecule antagonists of the estrogen related receptor (ERR) signaling pathway from Tox21 library (AID 1224848); note: nearly all actives have a fitted effect of over 50% in size
# Method in brief: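 Quantitative high-throughput format: ERR reporter cells (2,000/well) pre-incubated 6 h, treated 18 h at 37 C with compounds in DMSO alongside positive and negative controls, then read by ONE-Glo luminescence.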
# [20] = qHTS assay to identify small molecule agonists of the estrogen related receptor (ERR) signaling pathway from Tox21 library (AID 1224849; calls by dose curve; note: nearly all actives have a fitted effect of over 15% in size); conditions: ERR reporter cell line, ONE-Glo luciferase, 18 h
# Method in brief: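 Luciferase activity in ERR pathway reporter cells served as the agonist readout; exposure lasted 18 h at 37 C, with ONE-Glo detection after 30 min at room temperature.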
# Sequence of Thyrotropin receptor (Homo sapiens) (P16473 whole entry, looked up): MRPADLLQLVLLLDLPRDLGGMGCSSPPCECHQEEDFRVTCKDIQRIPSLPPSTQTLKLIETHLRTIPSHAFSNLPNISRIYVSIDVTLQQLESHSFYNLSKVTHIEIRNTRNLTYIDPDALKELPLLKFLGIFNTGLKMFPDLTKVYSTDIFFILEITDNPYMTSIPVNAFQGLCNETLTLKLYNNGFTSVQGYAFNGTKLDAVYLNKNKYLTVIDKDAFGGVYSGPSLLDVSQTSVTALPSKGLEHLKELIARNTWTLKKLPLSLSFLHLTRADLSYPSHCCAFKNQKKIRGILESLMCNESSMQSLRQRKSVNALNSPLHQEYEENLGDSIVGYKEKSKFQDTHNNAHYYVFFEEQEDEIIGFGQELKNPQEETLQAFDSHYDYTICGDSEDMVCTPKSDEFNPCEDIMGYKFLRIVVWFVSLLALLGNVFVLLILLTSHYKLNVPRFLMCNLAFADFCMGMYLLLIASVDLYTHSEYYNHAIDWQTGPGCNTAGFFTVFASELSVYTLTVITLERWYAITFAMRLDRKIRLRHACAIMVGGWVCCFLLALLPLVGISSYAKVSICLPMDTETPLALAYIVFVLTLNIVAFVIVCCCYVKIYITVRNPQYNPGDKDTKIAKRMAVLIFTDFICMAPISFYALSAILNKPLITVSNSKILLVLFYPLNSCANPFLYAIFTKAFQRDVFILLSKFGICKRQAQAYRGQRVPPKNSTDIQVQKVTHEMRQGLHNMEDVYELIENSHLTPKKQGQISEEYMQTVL
structure (smiles),measurement,setting,value
OC1CCCCCCCCCCC1,Potency,[1],inactive
same,Potency,[2],inactive
same,outcome,[3],inactive
same,Potency,[4],inactive
same,Potency,[5],inactive
same,Potency,[6],inactive
same,Potency,[7],inactive
same,Potency,[8],inactive and 43.6 µM (active)
same,Potency,[9],inactive
same,Potency,[10],inactive and 43.6 µM (active)
same,Potency,[11],inactive
same,Potency,[12],inactive
same,max response,[13],-5.96% (inactive) and 2.11% (inactive)
same,Potency,[14],38.9 µM (active)
same,Potency,[15],inactive
same,Potency,[16],49.5 µM (active) and 43.6 µM (active)
same,Potency,[17],49.5 µM (active)
Cc1cccc(N(C)C(=S)Oc2ccc3ccccc3c2)c1,Potency,[1],inactive
same,Potency,[2],inactive
same,outcome,[3],inactive
same,Potency,[6],inactive
same,Potency,[7],inactive
same,Potency,[8],inactive
same,Potency,[9],inactive
same,Potency,[10],inactive
same,Potency,[12],inactive
same,max response,[13],-21.9% (inactive) and -0.992% (inactive)
same,Potency,[18],inactive
same,Potency,[14],inactive
same,Potency,[15],inactive
same,Potency,[16],inactive
same,Potency,[17],inactive
CCCCCCCCCCCO,Potency,[1],inactive
same,Potency,[2],inactive
same,Potency,[4],inactive
same,Potency,[5],inactive
same,Potency,[19],inactive
same,"activity change, positive = activation",[20]; at 92.4 µM (top of the series),-4.02% (inactive) and 0.762% (inactive)
same,Potency,[6],inactive
same,Potency,[7],inactive
same,Potency,[8],inactive
same,Potency,[9],inactive
same,Potency,[10],inactive
same,Potency,[11],inactive
same,Potency,[12],inactive
same,max response,[13],-2.32% (inactive) and 0.908% (inactive)
same,Potency,[18],inactive
same,Potency,[14],inactive
same,Potency,[15],inactive
same,Potency,[16],inactive
same,Potency,[17],inactive
OC(CCl)CCl,Potency,[1],inactive
same,Potency,[2],inactive
same,outcome,[3],inactive
same,Potency,[4],inactive
same,Potency,[5],inactive
same,Potency,[6],inactive
same,Potency,[7],inactive
same,Potency,[8],inactive
same,Potency,[9],inactive
same,Potency,[10],inactive
same,Potency,[11],inactive
same,Potency,[12],inactive
same,max response,[13],2.58% (inactive) and 9.25% (inactive)
same,Potency,[18],inactive
same,Potency,[14],inactive
same,Potency,[15],inactive
same,Potency,[16],inactive
same,Potency,[17],inactive
CC(=O)C1(C)CC2=C(CCCC2(C)C)CC1C (stereo unspecified),Potency,[1],inactive
same,Potency,[2],inactive
same,outcome,[3],inactive
same,Potency,[4],inactive
same,Potency,[5],inactive
same,Potency,[19],inactive
same,"activity change, positive = activation",[20]; at 92.4 µM (top of the series),8.11% (inactive) and 5.11% (inactive)
same,Potency,[6],inactive
same,Potency,[7],inactive
same,Potency,[8],inactive
same,Potency,[9],inactive
same,Potency,[10],41.6 µM (active)
same,Potency,[12],inactive
same,max response,[13],-4.9% (inactive) and 2.42% (inactive)
same,Potency,[14],inactive
same,Potency,[16],inactive
same,Potency,[17],inactive
CC(C(=O)O)c1cccc(C(=O)c2ccccc2)c1 (stereo unspecified),Potency,[1],inactive
same,Potency,[2],inactive
same,outcome,[3],inactive
same,Potency,[5],inactive
same,Potency,[19],inactive
same,"activity change, positive = activation",[20]; at 42.5 µM (top of the series),0.181% (inactive)
same,"activity change, positive = activation",[20]; at 92.4 µM (top of the series),2.6% (inactive)
same,Potency,[6],inactive
same,Potency,[7],inactive
same,Potency,[8],inactive
same,Potency,[9],inactive
same,Potency,[10],inactive
same,Potency,[11],inactive
same,Potency,[12],inactive
same,Potency,[18],inactive
same,Potency,[14],inactive
same,Potency,[15],inactive
same,Potency,[16],inactive
same,Potency,[17],inactive
O=C1OC2(c3cc(Br)c(O)c(Br)c3Oc3c2cc(Br)c(O)c3Br)c2c(Cl)c(Cl)c(Cl)c(Cl)c21,Potency,[1],inactive
same,Potency,[2],19.5 µM (active) and 29.7 µM (active)
same,Potency,[4],inactive
same,Potency,[5],7.14 µM (active)
same,Potency,[19],inactive
same,"activity change, positive = activation",[20]; at 42.5 µM (top of the series),-3.67% (inactive)
same,"activity change, positive = activation",[20]; at 92.4 µM (top of the series),-28% (inactive)
same,Potency,[6],inactive
same,Potency,[7],inactive
same,Potency,[8],43.7 µM (active) and 26.5 µM (active)
same,Potency,[9],inactive
same,Potency,[10],4.91 µM (active) and 29.7 µM (active)
same,Potency,[12],inactive
same,max response,[13],-3.53% (inactive)
same,Potency,[18],3.9 µM (active) and 26.5 µM (active)
same,Potency,[14],3.1 µM (active) and 14.9 µM (active)
same,Potency,[15],inactive
same,Potency,[16],3.1 µM (active) and 23.6 µM (active)
same,Potency,[17],3.1 µM (active) and 14.9 µM (active)
O=Cc1ccccc1O,Potency,[1],inactive
same,Potency,[2],inactive
same,outcome,[3],inactive
same,Potency,[4],inactive
same,Potency,[5],inactive
same,Potency,[6],inactive
same,Potency,[7],inactive
same,Potency,[8],inactive
same,Potency,[9],inactive
same,Potency,[10],inactive
same,Potency,[11],inactive
same,Potency,[12],inactive
same,Potency,[18],inactive
same,Potency,[14],inactive
same,Potency,[16],inactive
same,Potency,[17],inactive
CCCC(=O)O,Potency,[1],inactive
same,Potency,[2],inactive
same,Potency,[4],inactive
same,Potency,[5],inactive
same,Potency,[19],inactive
same,"activity change, positive = activation",[20]; at 92.4 µM (top of the series),4.22% (inactive) and -0.802% (inactive)
same,Potency,[6],inactive
same,Potency,[7],inactive
same,Potency,[8],inactive
same,Potency,[9],inactive
same,Potency,[10],inactive
same,Potency,[11],inactive
same,Potency,[12],inactive
same,Potency,[18],inactive
same,Potency,[14],inactive
same,Potency,[16],inactive
same,Potency,[17],inactive
CC(=O)c1ccccn1,Potency,[1],inactive
same,Potency,[2],inactive
same,Potency,[4],inactive
same,Potency,[5],inactive
same,Potency,[6],inactive
same,Potency,[7],inactive
same,Potency,[8],inactive
same,Potency,[9],inactive
same,Potency,[10],inactive
same,Potency,[11],inactive
same,Potency,[12],inactive
same,max response,[13],3.52% (inactive) and 4.42% (inactive)
same,Potency,[18],inactive
same,Potency,[14],inactive
same,Potency,[15],inactive
same,Potency,[16],inactive
same,Potency,[17],inactive
CCCc1c(OCCCCc2nn[nH]n2)ccc(C(C)=O)c1O,Potency,[1],inactive
same,Potency,[2],inactive
same,outcome,[3],inactive
same,Potency,[5],inactive
same,Potency,[6],inactive
same,Potency,[7],inactive
same,Potency,[8],inactive
same,Potency,[9],inactive
same,Potency,[10],inactive
same,Potency,[12],inactive
same,Potency,[18],inactive
same,Potency,[14],inactive
same,Potency,[16],inactive
same,Potency,[17],inactive
CN(C)CCN(Cc1cccs1)c1ccccn1,Potency,[1],inactive
same,Potency,[2],inactive
same,outcome,[3],inactive
same,Potency,[5],inactive
same,Potency,[6],inactive
same,Potency,[7],inactive
same,Potency,[8],inactive
same,Potency,[9],inactive
same,Potency,[10],inactive
same,Potency,[11],inactive
same,Potency,[12],inactive
same,max response,[13],-22.8% (inactive) and -7.6% (inactive)
same,Potency,[18],inactive
same,Potency,[14],inactive
same,Potency,[15],inactive
same,Potency,[16],inactive
same,Potency,[17],inactive
C[Si](C)(C)O[Si](C)(C)C,Potency,[1],inactive
same,Potency,[2],inactive
same,outcome,[3],inactive
same,Potency,[4],inactive
same,Potency,[5],inactive
same,Potency,[6],inactive
same,Potency,[7],inactive
same,Potency,[8],inactive
same,Potency,[9],inactive
same,Potency,[10],inactive
same,Potency,[12],inactive
same,Potency,[18],inactive
same,Potency,[14],inactive
same,Potency,[15],inactive
same,Potency,[16],inactive
same,Potency,[17],inactive
